Key:
Assay in all cases: PBM binding z-score (relative to random genomic background probes); higher = stronger binding; sequences stand for … in GC…GCGATTGACAGCGTAGAATGAAGG
[1] = system: RARb homodimer (NR concentration 270 nM)
Procedure, shortened: (§1)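 Random background probes are the reference for binding z-scores. These scores derive from regression-normalized fluorescence on custom Agilent 4×180K protein-binding microarrays incubated 1 h with ligand-free nuclear receptor dimers. Binding was detected with antibodies against each partner (one per run).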

[2] = system: RARg:RXRa (NR concentration 270 nM, RXRa partner concentration 90 nM)
Procedure, shortened: as §1

[3] = system: RARg homodimer (NR concentration 270 nM)
Procedure, shortened: as §1

[4] = system: RXRa DBDmut IVT, anti-RXR (DBD mutation: RXRa K156A/R161A, NR concentration 90 nM)
Procedure, shortened: as §1

[5] = system: RXRa homodimer (NR concentration 180 nM)
Procedure, shortened: as §1

[6] = system: THRa:RXRa (NR concentration 90 nM, RXRa partner concentration 90 nM)
Procedure, shortened: as §1

[7] = system: THRa homodimer (NR concentration 90 nM)
Procedure, shortened: as §1

[8] = system: VDR homodimer (NR concentration 270 nM)
Procedure, shortened: as §1

| Sequence | PBM binding z-score [1] | PBM binding z-score [2] | PBM binding z-score [3] | PBM binding z-score [4] | PBM binding z-score [5] | PBM binding z-score [6] | PBM binding z-score [7] | PBM binding z-score [8] |
| --- | --- | --- | --- | --- | --- | --- | --- | --- |
| CCTACTGGGCCAAAGGTCATTGCTTCCAATGCTC | 4.58 | 5.56 | 4.3 | 1.36 | 5.91 | 3.37 | 0.719 | 2.42 |
| AGTCAAAGTTCAGCTAGGTAACGTAAGATATGCT | 3.28 | 4.23 | 5.17 | 3.2 | 2.96 | 2.46 | 0.0376 | 2.26 |
| CAGACTAGGTCACGAAAGGTCAAAGTCGAATGAC | 5.63 | 7.9 | 8.73 | 2.27 | 8.34 | 4.96 | 2.29 | 4.05 |
| CCTACTGGGCCATCAGGTTATTGATATCAACGTT | 0.464 | 0.256 | 0.522 | -0.157 | 0.0138 | 0.797 | 0.712 | -0.275 |
| ATATGTAGGTTACCTCCGGGTCATTCAGGCTATG | 3.04 | 4.19 | 2.43 | 0.792 | 3.8 | 3.78 | 2.66 | 2.02 |
| TGAATGAGGTTATAATATCAGGGAACGTTGCAAA | 0.41 | 1.56 | 1.12 | 0.98 | 2.04 | 1.92 | 0.355 | 0.545 |
| GCGACTGGGGCAAAGCAGGTTACCAGAAGGTTGG | 1.32 | 0.622 | 0.806 | -0.155 | 0.313 | 2.87 | -0.356 | -0.376 |
| GGAACGAGGGCAAATTGATAGCAGAGTTTGATGG | 1.18 | 1.48 | 1.67 | 2.21 | 1 | 0.906 | -0.171 | 1.31 |
| CAACCTAGGTCACAGAGGTCAAAGTCCGTGCGTA | 5.82 | 7.61 | 7.92 | 3.68 | 8.52 | 4.55 | 3.1 | 7.57 |
| CATACAGAGTCAGCTAGGCCAGAGTAGGGACGGC | -0.0712 | -0.273 | 0.105 | -0.231 | -0.193 | -0.152 | -0.18 | -0.481 |
| CCTACTGGGCCAGAGGTCATTGATTCCAATGCTC | 4.02 | 4.51 | 3.89 | 1.52 | 4.88 | 3.22 | 1.09 | 3.61 |
| AATACAGGGTTATCGTAGGCCAGAGTACGCACAG | 1.09 | 1.52 | 1.11 | 0.484 | 2.28 | 3.61 | 0.15 | 1.12 |
| CGTTCAAGGTCAGCAGGTCAGTGAAAGCGACGTG | 5.45 | 6.75 | 7.14 | 3.31 | 5.46 | 4.18 | 3.13 | 2.25 |
| CCAACTGGGCCATTCAGAGGTCATTGATCATATG | 3.76 | 4.28 | 2.94 | 1.22 | 3.98 | 3.12 | 1.3 | 3.31 |
| TTTATTAGTTGAAGGGCAACCGACGAGTCCGTTT | 1.42 | 0.781 | 0.783 | 0.859 | 0.628 | 0.408 | 0.198 | 1.91 |
| CTCGAAAGGTCGGTTTAGGTGAGTATACGGATAA | 1.77 | 2.33 | 2.31 | 1.26 | 1.8 | 4.51 | 0.786 | 1.04 |
| GTACCAAGGTGAATAGGCCGTTGATGAGTAGGCG | 0.865 | 0.98 | 0.694 | -0.306 | 0.633 | 1.16 | 0.224 | -0.141 |
| CCTACTGGGCCATCAGGTCACTGATATCAACGTT | 2.82 | 2.28 | 2.5 | -0.0787 | 1.54 | 3.34 | 3.44 | 0.813 |
| CGTCCAAGGTCAATGCTAAGTCAGTGAAAGCATT | 3.83 | 5.54 | 6.06 | 3.39 | 4.48 | 3.72 | 1.98 | 2.06 |
| TATACAGGGTCAAAGGCCATAGTACGAATGTCGA | 3.79 | 5.96 | 5.29 | 3.05 | 7.75 | 3.78 | 0.843 | 3.25 |
| GCAGAAAGGTGAAACGCAGGTAACTCAGGGTGGC | 1.55 | 3.22 | 1.84 | 0.00146 | 2.31 | 2.25 | -0.396 | -0.808 |
| TCTGCTAGGTCAACGATGGTCACCTAATCTGCTA | 3.63 | 4.17 | 4.77 | 1.06 | 2.69 | 3.58 | 1.37 | 0.156 |
| ACTCGGAGGACATAGGTCAGAGCTACGCCAGTGA | 2.6 | 3.03 | 2.28 | 0.527 | 2.26 | 2 | 0.0623 | 0.202 |
| ATCTCTAGGTAATGTTCAGTGAAAGATCGATAGA | -0.207 | 0.262 | 0.561 | 0.333 | 0.234 | 0.493 | 0.382 | 0.364 |
| ACAGACAGGTGAGTGATGGTAACTCAGCTGGACG | -0.167 | 0.351 | 0.407 | -0.204 | 0.27 | -0.225 | -0.414 | -0.122 |
| CCAGACAGGTGAGAAAGTAACTCAGCCTCGATTA | 0.0469 | 0.0483 | 0.249 | 0.169 | 0.0557 | -0.0555 | -0.123 | -0.255 |

| Sequence | PBM binding z-score [1] | PBM binding z-score [2] | PBM binding z-score [3] | PBM binding z-score [4] | PBM binding z-score [5] | PBM binding z-score [6] | PBM binding z-score [7] | PBM binding z-score [8] |
| --- | --- | --- | --- | --- | --- | --- | --- | --- |
| AGTCAAAGTACAGGACGAGGTAACGTAAAGCACG | 0.274 | 0.526 | 0.919 | -0.155 | 0.598 | 1.39 | 0.878 | -0.0315 |
| TTACCAAGGTGAAGATCGTTGATCCCTCTGTAGA | 0.271 | 0.271 | 0.232 | -0.349 | 0.567 | 1.58 | 0.0556 | -0.499 |
| CGTCCAAGGTGAATGCTAGGTCAGTGAAAGCATT | 2.81 | 3.71 | 1.91 | -0.198 | 1.02 | 3.27 | 1.59 | -0.00133 |
| TCTGCTAGGTCAACGATGGCCAGCTAATCTGCTA | 2.85 | 3.75 | 4.72 | 0.868 | 2.35 | 2.6 | 0.486 | -0.708 |
| CTCGAAAGGTAGGTTGAGGTGAGTATACGGATAA | 0.59 | 0.129 | 0.396 | -0.171 | 0.223 | 3.9 | 1.24 | 0.0952 |
| CCTGCTAGGTCAATGGTCAGCCAAAGCAGCTCGC | 3.05 | 3.38 | 4.35 | 1.48 | 2.23 | 2.06 | 0.619 | -0.16 |
| TCTGCTAGGTCAGTTGGTCAGCTCACGAGCTGCC | 2.45 | 2.61 | 3.31 | 0.58 | 1.15 | 1.38 | 0.196 | -0.78 |
| CCTAGCAGGCCAATCTGGGTCACTGAAGGCTTGA | 2.38 | 1.15 | 1.38 | 0.114 | 0.872 | 3.79 | 0.399 | -0.314 |
| TGAATGAGGTTACAGATCAGGGAACGTGGCGTCG | 0.793 | 1.89 | 1.4 | 0.394 | 2.29 | 2.67 | 0.836 | 0.364 |
| ATCTCTAGGTAAAGTTCGGTGAAAGATCGATAGA | 0.59 | 0.582 | 0.694 | 0.694 | 0.31 | 1.1 | 0.351 | 0.916 |
| CGTCCAAGGTCATAGGTGGTCAGTGAAGACAGAT | 4.26 | 5.65 | 5.75 | 3.99 | 5.94 | 4.18 | 2.79 | 3.02 |
| TCTTGTAGATCAGCAGGGTAAGAAAGCTGGCCAA | -0.187 | -0.327 | -0.5 | 0.581 | -0.0542 | -0.165 | -0.567 | -0.255 |
| CCTCGGAGGACAACAGGACGTCAGAGCTGCCAGA | 0.189 | 0.272 | 1.12 | 0.0264 | -0.244 | 0.648 | -0.377 | -0.354 |
| CGTCCAAGGTAATAGGAGGTCAGTGAAGACAGAT | 2.88 | 2.11 | 2.21 | 0.17 | 1.8 | 3.94 | 1.27 | 1.2 |
| ATCTCTAGGTTAGACTCAGTTCAGTGAAGAACGC | 1.37 | 1.4 | 1.14 | 1 | 0.687 | 1.52 | 1.21 | 2.48 |
| TCTCGGAGAACACGAAAGGTCAGAGCTCGACATC | 4.31 | 3.67 | 3.24 | 0.702 | 3.72 | 2.63 | 0.193 | 0.319 |
| CCTCGGAGGATAACAGGAGGTCAGAGCTGCCAGA | 2.61 | 2.32 | 2.11 | -0.476 | 1.73 | 2.4 | 0.791 | 0.96 |
| ATACCAAGGTGATGGTGAGGTCGTTGATACTAAC | 1.83 | 1.84 | 0.644 | 0.506 | 1.11 | 3.24 | 2.44 | 2.63 |
| AGATCGAGGGCACGCTGAGTTGATAGCAGAGTAG | 0.796 | 1.71 | 1.86 | 1.57 | 0.933 | 1.63 | -0.107 | 1.65 |
| CCTCGGAGGACAACACGAGGTCAGAGCTGCCAGA | 3.53 | 3.58 | 3.22 | 0.871 | 2.23 | 3.57 | 2.8 | 1.85 |
| TCATATAGGTAATACAGGTTAAAGTCGGCATCTA | 0.936 | 0.979 | 0.696 | 2.04 | 1.63 | 1.35 | 0.204 | 0.629 |
| CGTCCAAGGTCAGAGAGGTCAGTAAATGCCGAGT | 5.22 | 5.95 | 7.02 | 3.45 | 5.43 | 4.24 | 2.87 | 5.99 |
| ACTAGTTGGTCAGCTGTGGTCACACACAATTCGG | 1.25 | 0.489 | 0.965 | 0.13 | 0.281 | 1.77 | 0.0925 | 0.0683 |
| AGTCAAAGTTCAGGACGAGGTAACATAAAGCACG | 3.26 | 4.89 | 4.71 | 3.19 | 3.25 | 3.73 | 1.55 | 2.24 |
| TCATCTAGGTAATACAGGTGAAAGTCGGCATCTA | 0.692 | 0.578 | 0.298 | 1.24 | 0.959 | 1.07 | 0.275 | 0.373 |
| TGTCAAAGTTCCAAGGTAACGTAAGTATCCACAC | 0.222 | 0.298 | 0.719 | -0.251 | 0.443 | 1.72 | 1.09 | -0.0741 |
